From the supplement of paper PMC12067093, “Discovery and optimisation of a covalent ligand for TRIM25 and its application to targeted protein ubiquitination” (Chemical Science, 2025)
About 21,000 targets were measured; listed, in parts, are those with the largest changes and a random draw of the rest.

Compound: Cc1cc(ccc1-c1ccccc1)C(=O)N1CCCN(CC1)C(=O)CCl [compound 10]
Assay: probe-labelled cysteine peptide fold change vs DMSO (competition) (log2 fold change); higher = less target engagement (more negative = stronger competition)
Conditions: THP-1, incubation time: 4 h
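Also: competitive profiling in live THP-1 cells: cysteine peptides tagged with an iodoacetamide desthiobiotin (IA-DTB) probe, intensity after compound treatment relative to DMSO-treated cells.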

UniProt Q8TDD1, sequence (Q8TDD1 whole entry, looked up): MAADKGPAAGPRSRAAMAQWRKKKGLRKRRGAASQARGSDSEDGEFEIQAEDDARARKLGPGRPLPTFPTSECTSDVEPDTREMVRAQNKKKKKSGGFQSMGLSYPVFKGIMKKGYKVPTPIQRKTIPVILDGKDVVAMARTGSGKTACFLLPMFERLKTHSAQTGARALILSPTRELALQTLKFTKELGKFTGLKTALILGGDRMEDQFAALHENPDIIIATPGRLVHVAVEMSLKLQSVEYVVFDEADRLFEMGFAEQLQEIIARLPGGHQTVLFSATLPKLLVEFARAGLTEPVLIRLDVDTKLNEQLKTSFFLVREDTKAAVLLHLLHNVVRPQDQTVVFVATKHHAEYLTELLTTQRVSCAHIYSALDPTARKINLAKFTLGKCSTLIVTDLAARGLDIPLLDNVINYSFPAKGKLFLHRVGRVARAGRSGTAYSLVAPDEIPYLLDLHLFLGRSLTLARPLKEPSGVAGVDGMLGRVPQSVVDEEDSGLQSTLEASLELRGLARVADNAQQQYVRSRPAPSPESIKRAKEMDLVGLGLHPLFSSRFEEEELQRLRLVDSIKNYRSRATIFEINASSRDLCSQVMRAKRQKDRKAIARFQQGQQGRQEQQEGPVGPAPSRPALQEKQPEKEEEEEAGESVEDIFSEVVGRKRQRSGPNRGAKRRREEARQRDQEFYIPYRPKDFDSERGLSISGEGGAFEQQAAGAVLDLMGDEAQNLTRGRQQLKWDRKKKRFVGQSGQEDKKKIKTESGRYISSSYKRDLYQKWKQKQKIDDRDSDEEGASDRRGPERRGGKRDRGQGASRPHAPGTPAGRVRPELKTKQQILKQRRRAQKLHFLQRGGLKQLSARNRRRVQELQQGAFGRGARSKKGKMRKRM
UniProt O14579, sequence (O14579 whole entry, looked up): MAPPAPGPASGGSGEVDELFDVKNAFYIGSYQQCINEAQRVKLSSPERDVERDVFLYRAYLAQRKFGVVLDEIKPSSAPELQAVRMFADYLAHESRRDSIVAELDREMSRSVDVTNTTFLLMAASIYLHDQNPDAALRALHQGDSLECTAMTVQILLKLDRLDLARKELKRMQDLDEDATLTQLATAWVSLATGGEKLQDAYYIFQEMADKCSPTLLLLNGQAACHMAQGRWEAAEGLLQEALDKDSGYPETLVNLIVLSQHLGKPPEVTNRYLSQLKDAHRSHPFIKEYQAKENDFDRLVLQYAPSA
UniProt A2RUS2, sequence (A2RUS2 whole entry, looked up): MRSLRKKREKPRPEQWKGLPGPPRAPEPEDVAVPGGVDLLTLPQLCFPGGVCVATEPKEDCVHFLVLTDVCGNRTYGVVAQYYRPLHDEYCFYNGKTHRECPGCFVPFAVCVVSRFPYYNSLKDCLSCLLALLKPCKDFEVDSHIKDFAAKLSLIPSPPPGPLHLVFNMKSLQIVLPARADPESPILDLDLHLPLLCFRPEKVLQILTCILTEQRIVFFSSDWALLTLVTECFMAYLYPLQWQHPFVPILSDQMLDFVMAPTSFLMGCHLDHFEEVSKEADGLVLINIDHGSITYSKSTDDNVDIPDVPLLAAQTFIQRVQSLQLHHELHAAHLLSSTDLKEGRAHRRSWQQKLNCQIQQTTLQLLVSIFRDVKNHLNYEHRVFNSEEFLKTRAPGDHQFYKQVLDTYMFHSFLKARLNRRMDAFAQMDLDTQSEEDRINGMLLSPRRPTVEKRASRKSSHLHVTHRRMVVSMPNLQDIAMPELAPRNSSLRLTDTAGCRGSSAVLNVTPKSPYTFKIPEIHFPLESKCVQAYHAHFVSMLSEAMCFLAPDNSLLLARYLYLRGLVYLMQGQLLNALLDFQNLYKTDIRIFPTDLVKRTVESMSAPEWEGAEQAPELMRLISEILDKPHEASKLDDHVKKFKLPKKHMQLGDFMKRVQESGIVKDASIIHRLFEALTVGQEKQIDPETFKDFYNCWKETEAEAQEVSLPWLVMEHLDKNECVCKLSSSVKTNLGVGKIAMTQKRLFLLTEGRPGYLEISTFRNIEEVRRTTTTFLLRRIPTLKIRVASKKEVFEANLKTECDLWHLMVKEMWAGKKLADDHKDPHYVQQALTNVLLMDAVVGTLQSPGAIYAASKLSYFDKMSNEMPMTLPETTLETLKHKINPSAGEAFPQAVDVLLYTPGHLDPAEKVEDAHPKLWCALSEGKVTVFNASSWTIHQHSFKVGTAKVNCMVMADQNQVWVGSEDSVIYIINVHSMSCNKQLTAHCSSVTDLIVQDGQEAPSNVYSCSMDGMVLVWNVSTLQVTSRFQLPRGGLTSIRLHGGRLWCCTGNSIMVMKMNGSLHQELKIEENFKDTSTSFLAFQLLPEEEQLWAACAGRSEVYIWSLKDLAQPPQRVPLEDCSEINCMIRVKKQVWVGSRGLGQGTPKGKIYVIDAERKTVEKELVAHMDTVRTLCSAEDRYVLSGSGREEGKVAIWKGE
UniProt Q9UKG9, sequence (Q9UKG9 whole entry, looked up): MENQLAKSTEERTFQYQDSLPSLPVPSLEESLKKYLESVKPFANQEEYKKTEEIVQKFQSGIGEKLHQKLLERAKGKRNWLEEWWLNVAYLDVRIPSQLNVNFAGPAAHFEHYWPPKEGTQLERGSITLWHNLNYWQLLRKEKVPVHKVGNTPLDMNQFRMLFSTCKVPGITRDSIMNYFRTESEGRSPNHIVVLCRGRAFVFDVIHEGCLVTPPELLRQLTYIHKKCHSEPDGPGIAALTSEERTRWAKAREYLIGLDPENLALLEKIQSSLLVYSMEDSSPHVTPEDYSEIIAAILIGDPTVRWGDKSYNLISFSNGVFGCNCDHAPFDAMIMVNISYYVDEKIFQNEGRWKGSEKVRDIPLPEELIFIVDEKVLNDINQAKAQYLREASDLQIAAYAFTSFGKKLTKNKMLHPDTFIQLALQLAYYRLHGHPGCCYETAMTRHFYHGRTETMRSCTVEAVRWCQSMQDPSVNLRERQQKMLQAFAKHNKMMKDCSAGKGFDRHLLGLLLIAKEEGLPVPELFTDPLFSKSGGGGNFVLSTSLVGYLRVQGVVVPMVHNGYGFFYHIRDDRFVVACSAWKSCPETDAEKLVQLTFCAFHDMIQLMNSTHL
UniProt Q9P0U4, sequence (Q9P0U4 whole entry, looked up): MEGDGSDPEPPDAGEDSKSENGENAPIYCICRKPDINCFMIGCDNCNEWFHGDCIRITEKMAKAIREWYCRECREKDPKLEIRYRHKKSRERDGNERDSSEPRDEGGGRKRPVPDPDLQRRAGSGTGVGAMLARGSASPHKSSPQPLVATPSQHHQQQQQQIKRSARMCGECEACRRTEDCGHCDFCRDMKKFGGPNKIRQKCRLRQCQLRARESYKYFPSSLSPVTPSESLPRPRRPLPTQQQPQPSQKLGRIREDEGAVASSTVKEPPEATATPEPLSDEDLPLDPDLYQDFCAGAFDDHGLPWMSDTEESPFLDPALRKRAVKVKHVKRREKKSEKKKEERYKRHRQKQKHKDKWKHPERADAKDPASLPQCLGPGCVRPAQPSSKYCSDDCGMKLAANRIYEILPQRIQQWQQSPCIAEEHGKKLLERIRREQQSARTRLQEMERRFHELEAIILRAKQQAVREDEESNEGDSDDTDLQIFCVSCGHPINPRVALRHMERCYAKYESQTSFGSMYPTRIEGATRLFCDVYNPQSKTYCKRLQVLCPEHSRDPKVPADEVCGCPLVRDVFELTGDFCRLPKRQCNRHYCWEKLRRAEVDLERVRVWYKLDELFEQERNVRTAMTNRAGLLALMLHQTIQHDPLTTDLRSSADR
UniProt Q9Y678, sequence (Q9Y678 whole entry, looked up): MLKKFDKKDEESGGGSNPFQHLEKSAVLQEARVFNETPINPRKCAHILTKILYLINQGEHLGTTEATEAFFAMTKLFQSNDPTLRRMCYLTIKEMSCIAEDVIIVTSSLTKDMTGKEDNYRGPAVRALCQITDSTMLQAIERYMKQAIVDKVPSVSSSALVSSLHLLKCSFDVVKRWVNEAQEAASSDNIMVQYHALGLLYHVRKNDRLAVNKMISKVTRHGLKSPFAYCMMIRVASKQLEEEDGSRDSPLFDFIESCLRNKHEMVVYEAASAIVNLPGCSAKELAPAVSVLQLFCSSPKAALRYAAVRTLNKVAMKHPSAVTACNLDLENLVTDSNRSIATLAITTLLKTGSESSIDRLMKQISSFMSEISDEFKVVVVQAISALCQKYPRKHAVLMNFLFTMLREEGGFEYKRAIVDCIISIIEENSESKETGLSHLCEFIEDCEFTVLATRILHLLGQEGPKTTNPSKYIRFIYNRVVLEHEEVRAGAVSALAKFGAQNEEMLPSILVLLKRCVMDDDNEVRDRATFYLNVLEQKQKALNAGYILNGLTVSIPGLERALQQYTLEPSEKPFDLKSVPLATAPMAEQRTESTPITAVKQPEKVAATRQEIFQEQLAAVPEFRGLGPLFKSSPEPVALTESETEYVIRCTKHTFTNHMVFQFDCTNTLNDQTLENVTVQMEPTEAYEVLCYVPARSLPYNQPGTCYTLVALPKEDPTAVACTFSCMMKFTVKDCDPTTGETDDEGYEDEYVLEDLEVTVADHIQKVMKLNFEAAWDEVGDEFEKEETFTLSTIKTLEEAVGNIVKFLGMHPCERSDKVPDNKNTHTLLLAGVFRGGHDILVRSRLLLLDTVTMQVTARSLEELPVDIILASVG
UniProt Q9NV06, sequence (Q9NV06 whole entry, looked up): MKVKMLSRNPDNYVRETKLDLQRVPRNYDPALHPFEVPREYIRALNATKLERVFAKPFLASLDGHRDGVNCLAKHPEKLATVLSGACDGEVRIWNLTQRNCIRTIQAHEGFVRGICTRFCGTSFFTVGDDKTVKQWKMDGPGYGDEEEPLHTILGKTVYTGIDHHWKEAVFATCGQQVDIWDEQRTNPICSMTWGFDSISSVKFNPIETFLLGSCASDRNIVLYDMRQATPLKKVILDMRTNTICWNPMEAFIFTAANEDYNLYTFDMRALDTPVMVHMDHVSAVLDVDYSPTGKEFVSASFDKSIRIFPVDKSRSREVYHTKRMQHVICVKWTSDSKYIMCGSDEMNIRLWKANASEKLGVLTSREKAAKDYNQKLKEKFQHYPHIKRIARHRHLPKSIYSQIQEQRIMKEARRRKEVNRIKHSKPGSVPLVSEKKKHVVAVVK
UniProt Q14061, sequence (Q14061 whole entry, looked up): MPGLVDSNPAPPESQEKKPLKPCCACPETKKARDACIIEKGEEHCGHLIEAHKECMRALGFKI

Target	probe-labelled cysteine peptide fold change (10 µM)	probe-labelled cysteine peptide fold change (50 µM)
CROT_Q9UKG9_166_MLFSTCK (UniProt Q9UKG9)	-0.0518	-0.0687
CRELD2_Q6UXH1_166_QGDGSCR (UniProt Q6UXH1)	-0.195	-0.265
CTPS1_P17812_30_SCGLHVTSIK (UniProt P17812)	0.14	0.147
COPE_O14579_212_CSPTLLLLNGQAACHMAQGR (UniProt O14579)	0.0619	0.054
DCAF13_Q9NV06_215_FNPIETFLLGSCASDR (UniProt Q9NV06)	0.105	-0.0461
CXXC1_Q9P0U4_564_VPADEVCGCPLVR (UniProt Q9P0U4)	0.111	-0.109
CSDE1_O75534_657_FQLCVLGQNAQTMAYNITPLR (UniProt O75534)	0.223	0.2
COL15A1_P39059_965_GAIFPIPVRPHCK (UniProt P39059)	-0.0948	0.0369
CTSG_P08311_207_AAFKGDSGGPLLCNNVAHGIVSYGK (UniProt P08311)	-0.329	-0.817
CNNM4_Q6P4Q7_220_IVQNCGTEK<|>CNNM2_Q9H8M5_293_IVQNCGTEK (UniProt Q9H8M5+Q6P4Q7)	-0.2	-0.279
DNM1L_O00429_446_IIQHCSNYSTQELLR (UniProt O00429)	-0.165	-0.0631
DIAPH2_O60879_775_NEYDDLCEPEQFGVVMSSVK (UniProt O60879)	-0.117	0.261
DDX3X_O00571_128_WCDKSDEDDWSK (UniProt O00571)	-0.303	-1.35
DNAJA3_Q96EY1_236_EFTVNIMDTCER (UniProt Q96EY1)	-0.1	-0.195
DCAF6_Q58WW2_513_GIGSHCK (UniProt Q58WW2)	-0.205	-0.361
DDX59_Q5T1V6_453_LFKPPVLVFVDCK (UniProt Q5T1V6)	-0.33	-1.68
CSMD2_Q7Z408-3_2_CDAHLR (UniProt Q7Z408)	0.077	-2.14
CPPED1_Q9BRF8_88_FFVLCGDLIHAMPGKPWR (UniProt Q9BRF8)	-0.0653	-0.191
DCAF12_Q5T6F0_253_EDTNPDNCK (UniProt Q5T6F0)	-0.303	-0.538

Target	probe-labelled cysteine peptide fold change (10 µM)	probe-labelled cysteine peptide fold change (50 µM)
DDX17_Q92841_166+199_GGDVCPKPVFAFHHANFPQYVMDVLMDQHFTEPTPIQCQGFPLALSGR (UniProt Q92841)	-0.28	-1.05
DBR1_Q9UK59_36_RGPGPVDLLLCCGDFQAVR (UniProt Q9UK59)	0.0792	-0.183
DNAJC7_Q99615_175_ALEFAPACHR (UniProt Q99615)	-0.118	-0.577
COPA_P53621_1169_NPTDAYQLNYDMHNPFDICAASYR (UniProt P53621)	0.178	0.397
DDX5_P17844_191_ELAQQVQQVAAEYCR (UniProt P17844)	0.115	-0.161
DDX27_Q96GQ7_248_ACIPVGLLGK (UniProt Q96GQ7)	0.238	-0.122
DHX8_Q14562_1108_AICSGFFR (UniProt Q14562)	-0.267	0.29
DENND3_A2RUS2_1094_DTSTSFLAFQLLPEEEQLWAACAGR (UniProt A2RUS2)	1.07	1.16
DDX24_Q9GZR7_570_IHCETDEK (UniProt Q9GZR7)	-0.15	0.261
DDX54_Q8TDD1_389_CSTLIVTDLAAR (UniProt Q8TDD1)	0.1	0.184
COG1_Q8WTW3_318_LCSWFK (UniProt Q8WTW3)	-1.03	-2.3
COPG1_Q9Y678_440_ETGLSHLCEFIEDCEFTVLATR (UniProt Q9Y678)	0.0873	0.125
DENND4B_O75064_652_HAALEFFDSCVEK (UniProt O75064)	0.0262	0.235
DCTD_P32321_60_IVGIGYNGMPNGCSDDVLPWR (UniProt P32321)	0.155	-0.179
CMTR1_Q8N1G2_794_DSTFDLPADSIAPFHICYYGR (UniProt Q8N1G2)	0.205	0.653
CNOT4_O95628_175_AIQCVNNVVVDGR (UniProt O95628)	-0.0308	-0.303
COX17_Q14061_23+24_KPLKPCCACPETK (UniProt Q14061)	-0.321	-2.25
DNAJC7_Q99615_58_AIDMCPK (UniProt Q99615)	0.162	0.0415
DKK2_Q9UBU2_214_ICKPVLHQGEVCTK (UniProt Q9UBU2)	-0.0653	-0.0474
